PubChem BioAssay AID912 (National Center for Advancing Translational Sciences (NCATS), 2007)
Values joined by “and” are separate entries in the source; they are usually repeats but may differ in a detail not shown here. Equal values may be shown once. Among all 70,000 compounds or so, about 470 (0.67%) were called active. Inconclusive results (about 18%) are left out. Calls come from the whole dose curve. The sample as a whole holds a higher share of actives than the screen did. Where a structure was tested more than once in an assay, its records may differ in their call.

assay: qHTS Assay for Anthrax Lethal Toxin Internalization; settings: Cells, FRET ratio (460/530); series mostly up to 40 µM; activity change, negative = inhibition: at the top concentration; note: nearly all actives have a fitted effect of over 50% in size
% is set by controls: 0 for no effect and ±100 for the full control effect; potency is the fitted concentration of half-maximal effect.

| SMILES | activity change, negative = inhibition | Potency |
| --- | --- | --- |
| COC(=O)CCCCCN1C(=O)NC(c2ccc(-c3ccccc3)cc2)C(C(=O)OCc2ccccc2)=C1C (stereo unspecified) | inactive |  |
| O=C(COc1ccc2oc3c(c2c1)CCCC3)Nc1ccccn1 | -10.7% (inactive) |  |
| CC(=O)Oc1ccc(C(=O)Nc2nccs2)cc1 | 0.315% (inactive) |  |
| c1cncc(-c2nc(N3CCNCC3)c3ccccc3n2)c1 | 0.183% (inactive) |  |
| Cc1nn(Cc2ccc(Cl)c(Cl)c2)c(C)c1NC(=O)c1cc(C2CC2)on1 | -30.6% (inactive) |  |
| O=C(NCCc1ccc2c(c1)OCCO2)c1cc2ccccc2o1 |  | 12.6 µM (active) |
| COc1ccc(NC(=O)C2CCCN(S(=O)(=O)c3cccc4cccnc34)C2)cc1OC (stereo unspecified) | -8.54% (inactive) |  |
| CO[C@@H]1COC(=O)[C@H](Cc2ccccc2)NC(=O)C/C=C\[C@@H](C)[C@H](OC)COC(=O)[C@@H](C)NC(=O)C/C=C\[C@H]1C | 5.09% [at 1.6 µM] (inactive) and -1.18% [at 8 µM] (inactive) |  |
| CO[C@H]1COC(=O)CCC[C@@H](C)[C@H](OC)COC(=O)[C@@H](C)NC(=O)C/C=C\[C@@H]1C | -7.25% [at 8 µM] (inactive) |  |
| CCNCCCNCCCNCCCNCC | -12.1% (inactive) |  |
| COCCn1c(=O)c(-c2cc(F)cc(F)c2)nc2cncnc21 | 3.07% (inactive) |  |
| C/C(CCN1CCCCc2nc(C)c(C)cc21)=N\O[C@@H](C)c1cn([C@@H]2COC[C@@H]2O)nn1 | 16% [at 8 µM] (inactive) |  |
| C#CCC(C(=O)OC)(C(=O)OC)C(C[N+](=O)[O-])c1ccccc1 (stereo unspecified) | 2.17% [at 8 µM] (inactive) |  |
| CSc1ccc(-c2c(C#N)c(N)nc3c2c(C)nn3-c2ccccc2)cc1 |  | 1.26 µM (active) |
| O=C(Cl)c1ccc([N+](=O)[O-])cc1 | -9.99% (inactive) |  |
| c1ccc(Oc2ccccc2)cc1 | 12% (inactive) |  |
| COCCn1c(=O)c(C)nc2cnc(N(C)C)nc21 | -9.51% (inactive) |  |
| NCC[Se][Se]CCN |  | 0.0794 µM (active) |
| CN=C1SC(C(=O)O)CC(=O)N1C (stereo unspecified) | 0.241% (inactive) |  |
| Oc1ccc(O)c2c(O)cccc12 | -2.4% (inactive) |  |
| CC(=O)N1CCC2(CCCN(Cc3ccc(C#N)cc3)C2)CC1 | inactive |  |
| CC1CCCC(C)N1CCCNC(=O)c1cc2c(=O)n(C)c3ccccc3c2n1C (stereo unspecified) |  | 3.98 µM (active) |
| CC(=O)c1c(O)c(C)c(O)c(Cc2c(O)c3c(c(C(=O)/C=C\c4ccccc4)c2O)OC(C)(C)C=C3)c1O |  | 15.8 µM (active) |
| O=C(O)C1CCCN(S(=O)(=O)c2cccc3cccnc23)C1 (stereo unspecified) | 0.387% (inactive) |  |

| SMILES | activity change, negative = inhibition | Potency |
| --- | --- | --- |
| O=C(NCCc1ccc(Cl)cc1)C1CC(=O)N(C2CCCCC2)C1 (stereo unspecified) | 0.384% (inactive) |  |
| O=C(O)COc1c(Cl)cc(Cl)c2cccnc12 | 10.5% [at 8 µM] (inactive) |  |
| O=S(=O)(O)c1ccc(O)c2ncccc12.O=S(=O)(O)c1ccc(O)c2ncccc12.[Zn] | -0.63% [at 8 µM] (inactive) |  |
| C[N+](C)(CCCCCC[N+](C)(C)CCCN1C(=O)c2cccc3cccc(c23)C1=O)CCCN1C(=O)c2cccc3cccc(c23)C1=O | 12.5% (inactive) |  |
| Cc1cccc(C(=O)O)c1[N+](=O)[O-] | 4.62% (inactive) |  |
| COC(=O)C1(C)C=CC2(CCCCC2)N1C(C)=O (stereo unspecified) | 5.36% (inactive) |  |
| N#Cc1cccc(-c2nc3cnc(N4CCNCC4)nc3n(C3CC3)c2=O)c1 | -3.15% (inactive) |  |
| CCCC(Cl)CCCC(Cl)CCC(Cl)CCC(Cl)CCC(Cl)CCCC(Cl)CCC (stereo unspecified) | -11.1% (inactive) |  |
| CC(=O)OCC1OC(C#CCCCc2ccccc2)C=CC1OC(C)=O (stereo unspecified) | -3.55% [at 8 µM] (inactive) |  |
| Cc1ccc(Br)cc1 | -9.02% (inactive) |  |
| CCCC[C@@H]1C[C@H]1C(NC(=O)c1ccco1)c1ccc(C(=O)OC)cc1 (stereo partly specified) | -5.36% (inactive) |  |
| CC1(C)Cc2ccccc2-c2nc(CN3CCOCC3)[nH]c(=O)c21 | -0.761% (inactive) |  |
| Cc1cccc(C(=O)O)c1 | 4.72% (inactive) |  |
| C=C(C)C1CC=C(C)C(O)C1 (stereo unspecified) | -3.62% (inactive) |  |
| Cc1cccc(Br)c1 | -11.9% (inactive) |  |
| Cc1ccccc1S(=O)(=O)Cc1ccc(C(=O)NCCN2CCCCC2C)o1 (stereo unspecified) | -12.4% (inactive) |  |
| CCCNC(=O)OC[C@@H]1O[C@H](c2ccccc2)C=C[C@@H]1Oc1ccc(OC)cc1 | -2.83% [at 8 µM] (inactive) |  |
| O=C(CC(Cc1ccccc1)C(=O)O)NCCc1ccc2c(c1)OCO2 (stereo unspecified) | -0.491% (inactive) |  |
| C1CCC2OC2C1 (stereo unspecified) | -1.8% (inactive) |  |
| O=C1C[C@@H](O)[C@@H](O)[C@H]2[C@@H]3C(=O)N(Cc4ccc5c(c4)OCO5)C(=O)[C@@H]3CC[C@H]12 | 3.37% [at 8 µM] (inactive) and -9.87% [at 8 µM] (inactive) |  |
| CCC[C@@H]1C[C@@]1(CCC)C(NC(=O)c1ccc(-c2ccccc2)cc1)c1cccc(Cl)c1 (stereo partly specified) | -10.9% (inactive) |  |
| COC(=O)[C@@H]1CC[C@H](C)[C@@H](c2ccc(C)cc2)N1C(=O)c1ccc(/C=N\OC[C@@H](O)COCc2ccco2)cc1 | 12.1% [at 8 µM] (inactive) |  |
| NS(=O)(=O)c1cc(C(=O)O)c(Cl)c([N+](=O)[O-])c1Cl | -7.65% [at 8 µM] (inactive) |  |
| CN(CCCNC(=O)CN1C(=O)CC(C)(C)S(=O)(=O)c2ccccc21)C1CCCCC1 | inactive |  |

| SMILES | activity change, negative = inhibition | Potency |
| --- | --- | --- |
| CCC[C@@H]1C[C@@]1(CCC)[C@@H](NC(=O)c1ccccc1)c1ccc(C(=O)OC)cc1 | -19.3% (inactive) |  |
| Cn1c(=O)n2n(c1=O)[C@H]1[C@H](O)[C@H]3O[C@H]3C(=O)[C@H]1CC2 | 12.4% [at 8 µM] (inactive) |  |
| CN(C)CCCn1c2ccccc2c2cnccc21 | -25.7% [at 8 µM] (inactive) |  |
| COc1ccc(N)c(C)c1 | 1.73% (inactive) |  |
| FC(F)(F)c1ccccc1-c1cc(NCc2ccccc2)ncn1 | 18.2% (inactive) |  |
| S=c1c2[nH]cnc2ncn1CCSc1ncnc2nc[nH]c12 | -7.68% [at 8 µM] (inactive) |  |
| COCCNC(=O)COc1ccc(C)c(C)c1 | -6.37% (inactive) |  |
| CC(=O)Oc1ccccc1C(=O)Nc1ncc([N+](=O)[O-])s1 |  | 1.26 µM (active) |
| CC(C(=O)O)N1C(=O)c2cccc3cccc1c23 (stereo unspecified) | -8.16% (inactive) |  |
| CCOC(=O)c1[nH]c2ccc(OC)cc2c1NC(=O)N1CCOCC1 | -8.81% (inactive) |  |
| C/C=C1\C(=O)C[C@@H]2[C@@H]3CCC4=CC(=O)CC[C@@]4(C)[C@H]3CC[C@@]12C | -8.2% (inactive) |  |
| CC(=O)CC(C)C | 3.44% (inactive) |  |
| Cc1ccnc(-n2sc3ccccc3c2=O)n1 |  | 0.316 µM (active) |
| CC(C)CO/N=C1/C[C@@H](O)[C@@H](O)[C@@H]2[C@@H]3C(=O)N(C[C@@H]4CCCO4)C(=O)[C@H]3CC[C@@H]12 | 0.14% [at 8 µM] (inactive) |  |
| O=C(Nc1ccncc1)c1cc2ccccc2o1 | -5.1% (inactive) |  |
| COc1cccc([C@H](O)Cn2cc(-c3ccc(CON=C(C)C)cc3)nn2)c1 | -1.91% [at 8 µM] (inactive) |  |
| COC(=O)c1ccc(C(NC(=O)OCc2ccccc2)/C(C)=C/[C@@H](C)C(=O)NCc2cc(C)on2)cc1 (stereo partly specified) | 0.057% (inactive) |  |
| CC(C)(C)c1ccc(OC2C=CC(C#Cc3ccccc3)OC2CO)cc1 (stereo unspecified) | -3.38% [at 8 µM] (inactive) |  |
| CCOC(=O)Cn1c(CN(Cc2ccccc2)Cc2ccccc2)nc2c1c(=O)[nH]c(=O)n2C | 6.87% (inactive) |  |
| Cc1ccnc(N)c1 | -11.7% (inactive) |  |
| O=C(c1ccncc1)N1CCC2(CCN(Cc3cc(C(F)(F)F)cc(C(F)(F)F)c3)CC2)CC1 | 10.9% (inactive) |  |
| COc1cccc(-c2cc(NCCc3c[nH]c4ccc(OC)cc34)ncn2)c1 |  | 10 µM (active) |
| CCOC(=O)C1CCc2nc3ccccc3c(=O)n21 (stereo unspecified) | 5.34% (inactive) |  |
| O=C(O)c1ccc(C(=O)O)c2c(C(=O)O)ccc(C(=O)O)c12 | -1.24% [at 8 µM] (inactive) |  |

| SMILES | activity change, negative = inhibition | Potency |
| --- | --- | --- |
| CC(C)=CCC/C(C)=C/CO/N=C1/C[C@@H](O)[C@@H](O)[C@@H]2[C@@H]3C(=O)N(C(C)(C)C)C(=O)[C@H]3CC[C@H]12 | 4.39% [at 1.6 µM] (inactive) |  |
| CCCCC[C@H](O)CCCC(=O)O | 6.3% (inactive) |  |
| COc1ccc2nccc(C(=O)O)c2c1 | -6.5% [at 3.58 µM] (inactive) |  |
| CN1CCN(CCCNC(=O)c2cc3c(=O)oc4ccccc4c3s2)CC1 | -6.55% (inactive) |  |
| CCOc1ccc(/C(O)=C2/C(=O)C(=O)N(Cc3cccnc3)C2c2ccc(N(C)C)cc2)c(C)c1 (stereo unspecified) | 2.08% (inactive) |  |
| CC(N)=NCc1cccc(CN)c1 | 2.64% (inactive) |  |
| COc1ccc2c(=O)cc(-c3ccccc3)oc2c1O | 0.763% (inactive) |  |
| CN1[C@@H]2CC[C@H]1CC(OC(=O)c1cc(Cl)cc(Cl)c1)C2 (stereo partly specified) |  | inactive and 15.8 µM (active) |
| CCOC(=O)c1nc(N)sc1C(=O)OCC | 0.0428% (inactive) |  |
| O=C(Cl)c1ccccc1[N+](=O)[O-] | -11.9% (inactive) |  |
| CC(C)C[C@H](NC(=O)NCCc1ccc(Cl)cc1)C(=O)O | 2.75% (inactive) |  |
| Cc1cc(C(=O)O)ccc1[N+](=O)[O-] | -3.62% (inactive) |  |
| Nc1ccccc1N | -3.5% (inactive) |  |
| CC1=C(C(=O)OCc2ccccc2)C(c2ccc(C(F)(F)F)cc2)NC(=O)N1CCCCCC(=O)O (stereo unspecified) | 10.5% (inactive) |  |
| CCCn1c(-c2ccc(F)cc2)nc2c(NCC3CCCN3CC)nc(C)nc21 (stereo unspecified) | -14.1% (inactive) |  |
| CO[C@H]1COC(=O)C/C=C\[C@H](C)COC(=O)[C@@H](OCc2ccccc2)/C=C\[C@@H]1C | -13% [at 1.6 µM] (inactive) |  |
| C[C@@H](c1ccccc1)N1C(=O)[C@H]2[C@H]3[C@H](O)[C@H](O)C/C(=N/OC[C@@H](O)COCc4ccco4)[C@@H]3CC[C@@H]2C1=O | 0.141% [at 8 µM] (inactive) |  |
| COc1ccc(COC(=O)N/N=C2/C[C@@H](O)[C@@H](O)[C@@H]3[C@@H]4C(=O)N([C@@H](C)c5ccccc5)C(=O)[C@H]4CC[C@@H]23)cc1 | -0.559% [at 8 µM] (inactive) |  |
| CCOC(=O)[C@]1(C(/C=C/c2ccco2)NC(=O)OC)CCCC1=O (stereo partly specified) | -10.5% [at 8 µM] (inactive) |  |
| Cc1c(C)c2c(c(C)c1O)CC[C@@](C)(CN1CCN(c3cc(N4CCCC4)nc(N4CCCC4)n3)CC1)O2 | -10.2% (inactive) |  |
| Cc1sc2c(c1C)c(=O)n(-c1ccccc1)c1nncn21 | 6.99% (inactive) |  |
| CC1(C)OC(C(O)(c2ccccc2)c2ccccc2)C(C(O)(c2ccccc2)c2ccccc2)O1 (stereo unspecified) | -5.79% [at 8 µM] (inactive) |  |
| N#Cc1nc(-c2ccc(OCc3ccccc3)cc2)oc1NCCCN1CCOCC1 |  | 12.6 µM (active) |
| COC(=O)C1(C)C=CCN1C(=O)c1ccccc1 (stereo unspecified) | 1.85% (inactive) |  |
